Results: PubChem BioAssay (Tox21)
Results filed as inconclusive are left out. The source made the active and inactive calls. Unless noted, the call rests on the fitted dose curve.

Experiments:
[1] = Nuclear factor erythroid 2-related factor 2/antioxidant responsive element (Nrf2/ARE) small molecule agonists: qHTS cell viability counter screen in human keratinocytes (AID 1919968; active means well fitted curve in the direction sought with a large enough effect in the repeat runs; an effect the other way counts as inactive or inconclusive; further: nearly all actives have a fitted effect of over 55% in size)
Outline: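 Seed 1,500 KeratinoSens cells per well, then incubate 5 h at 37 C/5% CO2. Add compounds in DMSO and incubate 23 h. Add CellTiter-Fluor, wait 1 h and read fluorescence.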

[2] = Nuclear factor erythroid 2-related factor 2/antioxidant responsive element (Nrf2/ARE) small molecule agonists: luciferase reporter gene qHTS assay in human keratinocytes (AID 1919969); further: nearly all actives have a fitted effect of over 35% in size
[3] = molecular target: Gonadotropin-releasing hormone receptor (Homo sapiens) (UniProt P30968); experiment: Human gonadotropin-releasing hormone receptor (GnRHR) small molecule agonists, calcium flux assay in GnRHR-HEK293 cells (AID 1920063); further: nearly all actives have a fitted effect of over 35% in size
Outline: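 Cells: HEK293 stably expressing human GnRHR. Steps: overnight (18 h) culture, 1 h calcium dye loading at 37 C, compound addition, kinetic fluorescence read at 480/540 nm. Each compound tested at 15 concentrations in triplicate.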

[4] = molecular target: KiSS-1 receptor (Homo sapiens) (UniProt Q969F8); experiment: Human kisspeptin (KISS1R) small molecule agonists, calcium flux assay in KISS1R-HEK293 cells (AID 1920064; active means well fitted curve in the direction sought with a large enough effect in the repeat runs; an effect the other way counts as inactive or inconclusive)
Outline: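 Cells plated and incubated 18 h; dye added, 1 h at 37 C; compounds in DMSO pinned in; signal read at 480/540 nm every second for 3 min. Each compound tested at 15 concentrations in triplicate.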

[5] = G protein-coupled receptor (GPCR) small molecule agonists, calcium flux assay: HEK293 wild type cell line counter screen (AID 1920065)
Outline: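 Counter-screen of the Tox21 10K library for non-specific calcium release: dye-loaded cells received compounds in DMSO and were monitored by kinetic fluorescence (480/540 nm, 3 min). Fifteen concentrations, run in triplicate.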

[6] = p53 small molecule agonists, cell-based qHTS assay with human liver microsomes (AID 1963577)
Outline: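 p53RE-bla reporter cells were pre-incubated 5 h at 37 C, then treated with compounds plus human liver microsomes (0.5 mg/mL final) and NADPH (0.5 mg/mL final) for 16 h at 37 C. Beta-lactamase activity was read by LiveBLAzer fluorescence after 2 h at room temperature.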

[7] = p53 small molecule agonists, cell-based qHTS assay with rat liver microsomes (AID 1963578)
Outline: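 p53RE-bla cells were exposed to compounds together with rat liver microsomes (0.5 mg/mL final) and NADPH (0.5 mg/mL final) for 16 h at 37 C, then read by LiveBLAzer beta-lactamase fluorescence after 2 h at room temperature.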

[8] = p53 small molecule agonists, cell-based qHTS assay with human liver microsomes: qHTS cell viability counter screen (AID 1963579); further: nearly all actives have a fitted effect of over 45% in size
Outline: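 p53RE-bla cells (4,000/well) were pre-incubated 5 h at 37 C, then given compounds in DMSO plus human liver microsomes (0.5 mg/mL final) and NADPH (0.5 mg/mL final) for 16 h at 37 C. Viability was read by CellTiter-Glo luminescence.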

[9] = p53 small molecule agonists, cell-based qHTS assay with rat liver microsomes: qHTS cell viability counter screen (AID 1963580); further: nearly all actives have a fitted effect of over 45% in size
Outline: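 HCT-116 p53RE-bla, 4,000 cells/well, 5 h pre-incubation; cpd + rat liver microsomes 0.5 mg/mL + NADPH 0.5 mg/mL (final); 16 h, 37 C; CellTiter-Glo, 30 min RT; luminescence.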

[10] = p53 small molecule agonists, cell-based qHTS assay: qHTS cell viability counter screen (AID 1963581); further: nearly all actives have a fitted effect of over 45% in size
Outline: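 Cells: HCT-116 with p53 response element-driven beta-lactamase. Treatment: 16 h, 37 C, compounds in DMSO. Read: CellTiter-Glo luminescence after 30 min RT.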

[11] = p53 small molecule agonists, cell-based qHTS assay (AID 1963582; active means well fitted activation curve with a large enough effect in the signal ratio in the repeat runs, not every such curve was filed as active; the % refers to the signal ratio)
Outline: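 Quantitative HTS in p53RE-bla cells: after a 5 h settling period, compounds delivered in DMSO were left on cells for 16 h at 37 C, and reporter induction was measured as fluorescence following 2 h substrate loading.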

[12] = molecular target: 5-hydroxytryptamine receptor 2A (Homo sapiens) (UniProt P28223); experiment: 5-hydroxytryptamine receptor 2A (HTR2A) small molecule antagonists, cell-based qHTS assay (AID 1963586); further: nearly all actives have a fitted effect of over 45% in size
Outline: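 Antagonist-mode intracellular calcium assay: DOI (4 nM) added after 5 min compound pre-incubation at room temperature to dye-loaded HTR2A-CHO cells. Fluorescence followed for 3 min, sampled every second.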

[13] = molecular target: 5-hydroxytryptamine receptor 2A (Homo sapiens) (UniProt P28223); experiment: 5-hydroxytryptamine receptor 2A (HTR2A) small molecule agonists, cell-based qHTS assay (AID 1963587); further: nearly all actives have a fitted effect of over 30% in size
Outline: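 Kinetic calcium-flux fluorescence (2 min, 1 sec intervals) after compound addition in agonist mode. HTR2A-CHO cells were cultured 18 h, then dye-loaded 1 h at 37 C.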

[14] = molecular target: Muscarinic acetylcholine receptor M1 (Homo sapiens) (UniProt P11229); experiment: Cholinergic receptor muscarinic 1 (CHRM1) small molecule antagonists, cell-based qHTS assay (AID 1963588); further: nearly all actives have a fitted effect of over 40% in size
Outline: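 CHRM1-CHO calcium-flux assay, antagonist mode. Cells were seeded 18 h, dye-loaded 1 h at 37 C and given compound for 5 min at RT, then acetylcholine was added at 50nM. FDSS fluorescence was read 3 min; 15 concentrations, three runs.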

[15] = molecular target: Muscarinic acetylcholine receptor M1 (Homo sapiens) (UniProt P11229); experiment: Cholinergic receptor muscarinic 1 (CHRM1) small molecule agonists, cell-based qHTS assay (AID 1963589); further: nearly all actives have a fitted effect of over 35% in size
Outline: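 Agonist-mode qHTS in CHO cells stably carrying human muscarinic M1. Intracellular calcium is tracked by fluorescence every second after compound transfer; each compound runs at 15 concentrations in three independent runs.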

[16] = cAMP Responsive Elements (CRE) small molecule agonists, cell-based qHTS assay (AID 1963590)
Outline: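 Agonist mode qHTS in CRE-bla HEK 293T cells: compounds dosed from DMSO for 3 h at 37 C/5% CO2, followed by LiveBLAzer B/G FRET substrate for 2 h at room temperature.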

[17] = cAMP Responsive Elements (CRE) small molecule antagonists, cell-based qHTS assay (AID 1963591; active means well fitted inhibition curve with a large enough effect in the signal ratio in the repeat runs, not every such curve was filed as active; the % refers to the signal ratio)
Outline: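 Antagonist mode: test compounds are co-incubated with the adenylyl cyclase activator NKH477 (0.25 uM final) on CRE-bla HEK293T cells for 3 h at 37 °C, followed by LiveBLAzer substrate loading.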

[18] = molecular target: Beta-2 adrenergic receptor (Homo sapiens) (UniProt P07550); experiment: Adrenergic beta2 receptor (ADRB2) small molecule antagonists, cell-based qHTS assay (AID 1963592); further: series mostly up to about 92 µM; nearly all actives have a fitted effect of over 50% in size
Outline: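 Cells (CHO, stable ADRB2 overexpression) incubated 18-20hr at 37C; compounds added from DMSO; agonist mix (1nM isoproterenol, 100uM IBMX, 25uM Ro-20-1724) added; 0.5hr RT; d2-cAMP and anti-cAMP-cryptate added; 1hr RT; 665/615 nm read.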

[19] = molecular target: D(2) dopamine receptor (Homo sapiens) (UniProt P14416); experiment: Dopamine D2 receptor (DRD2) small molecule agonists, cell-based qHTS assay (AID 1963594); further: nearly all actives have a fitted effect of over 35% in size
Outline: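 cAMP accumulation in DRD2-HEK293 cells measured by HTRF after 1 h detection; compounds added 10 min before NKH477 (200nM […]) forskolin-analogue stimulation, 30 min at room temperature, with Ro20-1724 present at 0.1 mM final.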

[20] = molecular target: D(2) dopamine receptor (Homo sapiens) (UniProt P14416); experiment: Dopamine D2 receptor (DRD2) small molecule antagonists, cell-based qHTS assay (AID 1963595; active means well fitted inhibition curve with a large enough effect in the signal ratio in the repeat runs, with a control signal flat; the % refers to the signal ratio)
Outline: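 DRD2-HEK293; 0.1 mM Ro20-1724; cpd 10 min RT; NKH477 200 nM + quinpirole 12 nM, 30 min RT; HTRF cAMP (cAMP-d2/anti-cAMP cryptate), 665/620 nm ratio after 1 h.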

Measured: Potency

Sequence of Gonadotropin-releasing hormone receptor (Homo sapiens) (P30968 whole entry, looked up): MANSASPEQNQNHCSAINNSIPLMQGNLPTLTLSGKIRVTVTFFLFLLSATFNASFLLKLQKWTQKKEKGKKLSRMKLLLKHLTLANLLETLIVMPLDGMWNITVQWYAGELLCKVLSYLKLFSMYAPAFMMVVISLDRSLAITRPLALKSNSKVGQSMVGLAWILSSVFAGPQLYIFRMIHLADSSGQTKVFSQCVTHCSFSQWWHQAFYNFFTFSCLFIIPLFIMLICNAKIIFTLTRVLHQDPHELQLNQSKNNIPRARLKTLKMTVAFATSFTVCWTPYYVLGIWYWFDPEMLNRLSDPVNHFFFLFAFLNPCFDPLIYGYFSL
Sequence of KiSS-1 receptor (Homo sapiens) (Q969F8 whole entry, looked up): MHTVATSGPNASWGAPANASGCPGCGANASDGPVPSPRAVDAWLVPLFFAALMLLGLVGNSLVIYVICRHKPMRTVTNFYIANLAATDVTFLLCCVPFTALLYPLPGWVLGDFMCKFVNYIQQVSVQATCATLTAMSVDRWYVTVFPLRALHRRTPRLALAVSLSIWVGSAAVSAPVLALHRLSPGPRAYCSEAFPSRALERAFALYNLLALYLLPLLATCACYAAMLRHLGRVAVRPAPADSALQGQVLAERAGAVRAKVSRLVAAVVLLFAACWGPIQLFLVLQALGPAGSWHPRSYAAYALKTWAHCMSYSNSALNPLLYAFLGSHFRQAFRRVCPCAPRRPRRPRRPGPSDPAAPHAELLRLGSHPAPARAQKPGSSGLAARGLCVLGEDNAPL
Sequence of D(2) dopamine receptor (Homo sapiens) (P14416 whole entry, looked up): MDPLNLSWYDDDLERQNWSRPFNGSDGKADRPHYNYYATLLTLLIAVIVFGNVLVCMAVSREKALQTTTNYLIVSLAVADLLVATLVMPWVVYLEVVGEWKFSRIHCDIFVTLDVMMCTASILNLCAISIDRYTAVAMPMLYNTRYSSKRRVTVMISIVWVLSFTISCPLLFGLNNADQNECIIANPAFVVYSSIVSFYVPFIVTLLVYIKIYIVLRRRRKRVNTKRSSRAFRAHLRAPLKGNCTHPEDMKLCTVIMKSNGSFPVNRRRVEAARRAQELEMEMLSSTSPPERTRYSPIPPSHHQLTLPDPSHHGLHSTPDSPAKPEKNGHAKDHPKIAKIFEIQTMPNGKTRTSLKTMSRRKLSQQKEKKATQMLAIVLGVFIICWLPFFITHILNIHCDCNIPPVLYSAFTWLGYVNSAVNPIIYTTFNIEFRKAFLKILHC
Sequence of Muscarinic acetylcholine receptor M1 (Homo sapiens) (P11229 whole entry, looked up): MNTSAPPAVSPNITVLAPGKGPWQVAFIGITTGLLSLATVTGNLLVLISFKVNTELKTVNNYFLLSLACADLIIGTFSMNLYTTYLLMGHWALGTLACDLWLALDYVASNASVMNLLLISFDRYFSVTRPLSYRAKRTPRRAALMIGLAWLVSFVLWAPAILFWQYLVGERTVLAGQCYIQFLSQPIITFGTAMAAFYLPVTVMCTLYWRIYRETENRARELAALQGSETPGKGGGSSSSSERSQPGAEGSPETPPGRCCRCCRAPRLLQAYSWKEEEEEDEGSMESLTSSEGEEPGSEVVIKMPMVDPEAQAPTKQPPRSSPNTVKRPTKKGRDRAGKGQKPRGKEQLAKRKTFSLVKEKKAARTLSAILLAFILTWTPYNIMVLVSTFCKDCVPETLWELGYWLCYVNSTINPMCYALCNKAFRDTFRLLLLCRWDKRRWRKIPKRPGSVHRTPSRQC
Sequence of Beta-2 adrenergic receptor (Homo sapiens) (P07550 whole entry, looked up): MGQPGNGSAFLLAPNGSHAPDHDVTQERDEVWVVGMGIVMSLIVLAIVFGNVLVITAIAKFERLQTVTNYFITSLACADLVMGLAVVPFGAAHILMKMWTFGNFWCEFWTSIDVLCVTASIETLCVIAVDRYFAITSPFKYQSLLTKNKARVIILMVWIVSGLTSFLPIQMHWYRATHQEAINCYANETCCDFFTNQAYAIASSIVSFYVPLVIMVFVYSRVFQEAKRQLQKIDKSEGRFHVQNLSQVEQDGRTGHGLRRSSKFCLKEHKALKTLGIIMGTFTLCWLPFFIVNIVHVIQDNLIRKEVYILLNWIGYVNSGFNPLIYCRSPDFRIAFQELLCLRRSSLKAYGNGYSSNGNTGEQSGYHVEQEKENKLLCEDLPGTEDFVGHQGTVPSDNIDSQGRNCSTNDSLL
Sequence of 5-hydroxytryptamine receptor 2A (Homo sapiens) (P28223 whole entry, looked up): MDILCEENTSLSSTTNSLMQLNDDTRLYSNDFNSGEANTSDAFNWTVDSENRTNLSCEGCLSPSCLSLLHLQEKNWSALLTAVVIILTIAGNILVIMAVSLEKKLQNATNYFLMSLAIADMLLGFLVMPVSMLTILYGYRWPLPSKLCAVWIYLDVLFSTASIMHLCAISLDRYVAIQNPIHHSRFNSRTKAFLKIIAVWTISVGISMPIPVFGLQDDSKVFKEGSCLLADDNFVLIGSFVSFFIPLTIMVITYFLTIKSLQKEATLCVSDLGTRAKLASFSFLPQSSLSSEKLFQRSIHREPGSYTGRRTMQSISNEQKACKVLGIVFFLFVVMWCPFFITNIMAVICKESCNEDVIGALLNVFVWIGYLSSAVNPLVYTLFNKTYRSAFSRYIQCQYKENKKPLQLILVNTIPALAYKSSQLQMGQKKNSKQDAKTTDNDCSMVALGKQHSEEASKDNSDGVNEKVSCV

CCCCC(CC)COC(=O)c1ccccc1O (stereo not given)
inactive: all assays above

ClC1=C(Cl)C1(Cl)Cl
inactive: all assays above

CC(O)c1ccccc1 (stereo not given)
inactive: all assays above

O=C1[C@H](CC[C@H](O)c2ccc(F)cc2)[C@@H](c2ccc(O)cc2)N1c1ccc(F)cc1
inactive: all assays above

CC1CCCO1 (stereo not given)
inactive: all assays above

Nc1nc(N)c(-c2ccccc2)s1
inactive: all assays above

Nc1cc(C(=O)O)ccc1Cl
inactive: all assays above
